PLC-beta3 inh = inhibitors of human phospholipase C beta3; Q01970; AID 720704; 370,000 compounds, 0.18% hits; Purified PLC-beta3, fluorogenic substrate, fluorescence; inhibition, % at 12.2 µM; in the data active means inhibition above about 11%;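 further: 0% = median of compound wells on plate and 100% = full blocker control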
DAGLB inh = diacylglycerol lipase beta (human) inhibition | 340,000 compounds, 0.059% hits | HEK293T DAGLB membrane lysate, EnzChek fluorogenic substrate | Q8NCG7 | inhibition, % at 5.17 µM; in the data active means inhibition above about 34%;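 further: 0% = enzyme with vehicle and 100% = wells lacking enzyme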
sPLA2-III inh = Inhibits HGIII-sPLA2 liposome hydrolysis, primary screen; inhibition, % at 12.2 µM; AID 743126; QFRET BODIPY PC-A2 liposome hydrolysis, fluorescence; 370,000 compounds, 0.56% hits; Q9NZ20;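 active means inhibition above mean plus 3 SD of compounds lying within the high and low control bounds, cut at about 19% in these data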;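 further: 0% = median of test compound wells and 100% = no enzyme DMSO wells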
Target sequence (Q9NZ20 whole entry, looked up): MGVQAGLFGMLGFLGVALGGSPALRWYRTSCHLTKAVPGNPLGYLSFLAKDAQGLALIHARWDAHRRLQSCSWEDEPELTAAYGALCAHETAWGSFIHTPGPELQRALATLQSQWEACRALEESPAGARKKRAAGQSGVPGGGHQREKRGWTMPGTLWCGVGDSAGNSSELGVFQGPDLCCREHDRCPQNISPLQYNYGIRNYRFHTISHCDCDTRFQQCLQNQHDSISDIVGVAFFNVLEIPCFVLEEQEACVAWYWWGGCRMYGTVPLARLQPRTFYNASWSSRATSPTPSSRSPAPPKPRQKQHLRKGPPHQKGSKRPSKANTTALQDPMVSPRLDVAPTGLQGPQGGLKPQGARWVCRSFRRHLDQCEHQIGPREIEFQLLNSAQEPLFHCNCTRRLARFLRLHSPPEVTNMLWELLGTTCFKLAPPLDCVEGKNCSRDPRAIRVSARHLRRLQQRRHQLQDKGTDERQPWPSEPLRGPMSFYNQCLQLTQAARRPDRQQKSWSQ
PLCg1 inh = PLC-gamma1 (human) inhibition, primary screen; inhibition, % at 12.2 µM; purified PLC-gamma1, fluorogenic substrate, fluorescence; P19174; AID 720700; 370,000 compounds, 0.84% hits; in the data active means inhibition above about 9.5%
hGIII sPLA2 conf = human GIII-sPLA2 inhibition, confirmation. shares compounds with sPLA2-III inh. recombinant hGIII-sPLA2, BODIPY PC-A2 QFRET fluorescence. inhibition, % at 12.2 µM. 2,000 compounds, 34% hits. AID 743280;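 active means mean inhibition across triplicates above the hit cutoff set in the earlier primary screen, cut at about 19% in these data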;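 further: 0% = enzyme with DMSO and 100% = DMSO wells lacking enzyme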
BODIPY interf = optically interferes with 535nm fluorescence in sPLA2 counter-screen. shares compounds with sPLA2-III inh. BODIPY FL product fluorescence interference, QFRET. inhibition, % at 12.2 µM. 2,000 compounds, 8.5% hits. AID 743282;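 active means average inhibition above the solvent-only control mean plus 3 SD, cut at about 6% in these data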;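 further: 0% = DMSO with substrate plus product and 100% = DMSO with substrate alone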
BODIPY interf DR = interferes with 535nm fluorescence in dose response counter-screen. BODIPY FL product fluorescence interference, cell-free. AID 743455. shares compounds with sPLA2-III inh. IC50, µM. 240 tested, under 10 active;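 active means IC50 at or below 10 µM; inactive means IC50 above 10 µM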
Numbers without * were called inactive; i = inactive; nt = not tested or not shown. Shown are actives, neighbours in structure and some others; about 1.5% of the full set was active somewhere.

SMILES	PLC-beta3 inh	DAGLB inh	sPLA2-III inh	PLCg1 inh	hGIII sPLA2 conf	BODIPY interf	others
N/C(=N\OC(=O)COc1ccc(Br)cc1)c1ccncc1	-2	1	20*	1	-1	-10
O=C(Nc1cc2c(ccc3ccccc32)oc1=O)C1CCCCC1	-9	-2	23*	-4	-3	-4
O=C(O)C(C/C(=N/O)c1ccc(Br)cc1)P(=O)(c1ccccc1)c1ccccc1 (stereo not drawn)	-5	0	21*	3	2	-7
CCN(CC)C(=O)/C=C/c1ccccc1	1	-2	20*	4	-3	-4
CC12CCC(C(=O)N(CSC(=S)N/N=C\c3ccccc3O)C1=O)C2(C)C (stereo not drawn)	-6	12	28*	-9	36*	4
COc1ccc2c(-c3ccccc3)cc(SCC(N)=O)nc2c1	-9	-1	20*	-4	4	-17
Cc1cccc2nc(CSC(=N)N)c(Br)n12	-15	0	24*	-10	11	-11
COc1ccc(Nc2nc(C)nc3c2nnn3Cc2ccccc2Cl)c(OC)c1	-14	1	-2	-11	nt	nt
COCCNC(=O)/C(C#N)=C/c1c(N2CC(C)OC(C)C2)nc2ccccn2c1=O (stereo not drawn)	-126	-1	21*	-132	3	-8
O=[N+]([O-])c1cnccc1Nc1ccccc1	4	-1	-6	1	nt	nt
O=C(OCc1ccccc1F)c1cc([N+](=O)[O-])ccc1N1CCOCC1	-4	-6	-4	1	nt	nt
Cc1csc(N(C(=O)Cc2ccccc2F)c2ccccc2)n1	1	-4	20*	4	-3	-12
CCOc1ccc(N(CC(=O)Nc2c(C)n(C)n(-c3ccccc3)c2=O)S(=O)(=O)c2cc(OC)ccc2OC)cc1	0	nt	5	0	nt	nt
Cn1c(-c2ccccc2)cc(=O)cc1-c1ccccc1	4	-1	3	0	nt	nt
COc1ccc(Cn2ccc3ccc(-c4ccc5ccn(Cc6ccccc6F)c5c4)cc32)cc1	-124	nt	20*	-91	13	5
CCCn1c(=O)c2ccccc2n2c(SCCOc3ccc(C)cc3)nnc12	-2	-3	19*	2	10	-14
NC(=O)C1(Nc2ccc(-c3ccc(Cl)cc3)cc2)CCCC1	-7	4	22*	5	11	-1
NC(c1csc(Nc2cc(NCc3ccco3)ncn2)n1)c1ccccc1Cl (stereo not drawn)	-24	nt	23*	-13	-5	-3
COc1ccccc1N(C(C)=O)C1=C(Cl)C(=O)c2ccccc2C1=O	-73	-2	21*	-51	38*	6	BODIPY interf DR=>122
COc1ccc(CN2C3=N[C@H](c4ccccc4)CC(=O)N3/C(=C\c3ccccc3)C2c2ccco2)c(OC)c1 (stereo partly drawn)	-1	nt	0	-2	nt	nt
CCCC(=O)NC(c1ccc(OC)c(OC)c1)c1cc(Cl)c2cccnc2c1O (stereo not drawn)	-4	8	5	-2	nt	nt
OC(COCc1ccc(Cl)cc1)CN1CCc2ccccc2C1 (stereo not drawn)	-5	-2	23*	3	0	-22
Cc1ccc(Nc2n[nH]c(C)c2[N+](=O)[O-])cc1	1	2	-1	0	nt	nt
CC(=O)c1cc(CN2C(=O)CCC2=O)cs1	0	2	20*	8	-4	0
COc1ccc(NCC(=O)Nc2ccc(Br)cc2F)c(OC)c1	-27	2	22*	-12	23*	4
SMILES	PLC-beta3 inh	DAGLB inh	sPLA2-III inh	PLCg1 inh	hGIII sPLA2 conf	BODIPY interf	others
Cc1ccc2c(c1)C(=O)C(=O)N2Cc1ccc(C(F)(F)F)cc1	0	-3	30*	2	26*	3
CN1CCc2ccccc2CC1=O	-3	-3	20*	6	-1	-5
CC(C)C[C@@H](CN1CCC[C@@H]1CN1C(=O)C(=O)NC[C@@H]1Cc1ccccc1)N1C[C@H](Cc2ccccc2)N(CC2CCCCC2)C(=O)C1=O	2	nt	0	4	nt	nt
CCCCNC(=O)C[C@H]1C[C@@]2(C(=O)OC)C(=C[C@H](C(C)(C)C)O[C@@H]2C)N(Cc2ccco2)C1=O	0	nt	-10	0	nt	nt
O=C(c1cccnc1Cl)N1CCC(Oc2cccnc2)CC1	-2	nt	14	1	nt	nt
COc1ccc(NC(=S)NCCCN2CCOCC2)cc1	1	-2	22*	8	1	0
COc1ccccc1NC(=O)N1CCC(c2nc3cc(C)c(C)cc3[nH]2)CC1	-1	-3	-2	2	nt	nt
O=C(CSc1nc2ccccc2[nH]1)N1CCN(C(=O)c2ccco2)CC1	3	3	19*	9	1	-4
CCC(=O)N1Cc2cc(C(=O)NCC(F)(F)F)nc(-c3cccc(-c4cncnc4)c3)c2[C@@H]1CCO	1	nt	8	-1	nt	nt
Cc1ccc2cc(C#N)c(SCC(=O)N3CCCc4ccccc43)nc2c1C	-6	-1	20*	-2	-3	-4
Cc1cccc2c1N(CCOc1ccc(C(C)(C)C)cc1)C(=O)C2=O	3	8	8	3	nt	nt
COc1ccc(CN(CCN2CCOCC2)C(=O)c2cc(Cl)ccc2F)cc1OC	6	nt	3	1	nt	nt
CC(=O)Nc1ccc(-c2csc(NNC(=O)c3ccc(C)cc3)n2)cc1	-26	-1	30*	-21	23*	-1
CCCN(CC(=O)Nc1cccc(S(N)(=O)=O)c1)CC(=O)Nc1ccc(F)c(F)c1F	-4	-3	-9	3	nt	nt
Cc1cc(C)c2c(c1)/C(=N/Nc1ccc(S(N)(=O)=O)cc1[N+](=O)[O-])CCC2	-9	2	20*	2	9	7.5*
CC(=O)NC(c1ccc(N(C)C)cc1)c1cc(Cl)c2cccnc2c1O (stereo not drawn)	-4	13	13	-10	nt	nt
Cn1c(Cc2cccs2)nnc1SCC(=O)Nc1ccc2c(c1)OCCO2	1	nt	1	-1	nt	nt
CC(=O)CC[C@@H]1CC[C@]2(CCCN(S(C)(=O)=O)C2)O1	-2	nt	22*	5	-2	-6
COC(=O)[C@]12C[C@H](CC(=O)NCc3ccc(C)o3)C(=O)N(Cc3ccc4c(c3)OCO4)C1=C[C@H](C(C)C)O[C@@H]2C1CC1	-1	nt	-5	0	nt	nt
Cc1cc(-c2n[nH]c(=S)n2N=Cc2ccc(O)cc2)n[nH]1	6	nt	7	6	nt	nt
COCCCN1C(=O)[C@H](CC(=O)NCc2cccc(C(F)(F)F)c2)[C@]2(C(=O)OC)CCCCC=C12	3	nt	-6	0	nt	nt
O=C(C1CCCN1S(=O)(=O)c1ccc(Br)s1)N1CCN(c2ccccc2)CC1 (stereo not drawn)	-2	nt	2	1	nt	nt
CCOC(=O)C1=C(C)NC(=O)NC1c1ccc(N(CC)CC)cc1 (stereo not drawn)	-2	3	20*	-2	7	-5

Screening data deposited in PubChem BioAssay by The Scripps Research Institute Molecular Screening Center.
